Most compounds without a hit are left out; they make up all but 8.1% or so of the library.
KB-V1 MDR tox: kills drug-selected multidrug resistant KB-V1 cells | KB-V1 MDR cells viability, CellTiter-Glo, 72 h | Potency, µM (series often up to 46.1 µM), actives largely listed as cytotoxic | 400,000 compounds, 3.4% hits | AID 1347076; further: on the % scale 0 is the no-effect control and ±100 the full control effect; nearly all actives have a fitted effect of over 60% in size
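qHTS viability screen in drug-selected KB-V1 MDR cells: 72 h compound treatment at 37 degrees C, ATP luminescence end point.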
ELG1 DNA repair: ELG1-dependent DNA repair inhibition; HEK293T ELG1-luciferase reporter, luminescence, 16 h; DNA damage induced by 5-fluorouridine; Potency, µM (highest dose often 46.1 µM), without a hit: at the highest dose activity change, negative = inhibition, hits mostly inhibitors; 330,000 compounds, 2.3% hits; AID 504467; further: on the % scale 0 is the no-effect control and ±100 the full control effect; nearly all actives have a fitted effect of over 55% in size
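HEK293T cells expressing luciferase-tagged ELG1 (2,000/well) received 5-Fluorouridine plus compound or DMSO for 16 hr at 37 °C. Luciferase was read by ONE-Glo luminescence after 30 min at room temperature.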
SW480 rereplic: DNA re-replication induction in SW480 cells; 340,000 compounds, 1.8% hits; Potency, µM (doses to about 46.1 µM), for the others: at the highest dose re-replication activation, actives largely listed as activators; SW480 DNA re-replication, Hoechst DNA content imaging, 48 h; further: % of control where 0% means no effect; nearly all actives have a fitted effect of over 55% in size
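First, 250 cells per well were seeded. Next, compound or vehicle (23 nL) was pinned in, plates sat 48 hr at 37 C. Finally Hoechst was added for 40 min before fluorescence scanning.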
MCF10A rereplic: DNA re-replication induction in MCF 10a cells. 350,000 compounds, 2.9% hits. MCF 10A DNA re-replication, Hoechst nuclear intensity, 48 h. Potency, µM (series often up to 46.1 µM), without a hit: at the top dose activity, positive = re-replication, usual class: activators; further: % of control where 0% means no effect; nearly all actives have a fitted effect of over 50% in size
KB-3-1 tox: kills parental KB-3-1 adenocarcinoma cells; KB-3-1 viability, CellTiter-Glo ATP luminescence, 72 h; Potency, µM (doses to about 46.1 µM), hits mostly cytotoxic; 400,000 compounds, 1.4% hits; AID 1347075; further: on the % scale 0 is the no-effect control and ±100 the full control effect; nearly all actives have a fitted effect of over 60% in size
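Multi-concentration cytotoxicity screen in KB-3-1 cells grown in DMEM lacking phenol red with 10% FBS. After 72 h at 37 °C with compound, ATP-dependent luminescence was recorded.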
* = called active by the depositor; i = inactive; ? = inconclusive; . = no result shown; [ ] = remark or other dose. The call rests on the fitted dose curve; in most records, active means well fitted curve in the direction sought with a large enough effect; inconclusive means small, poorly fitted or top-dose-only effect, or another doubt; inactive means no such curve, though single readings can be large; an effect the other way counts as inactive or inconclusive. Potency means the concentration at half of the fitted maximal effect.

SMILES	KB-V1 MDR tox	ELG1 DNA repair	SW480 rereplic	MCF10A rereplic	KB-3-1 tox
COC(=O)C1=CN(c2cccc(OCc3ccccc3)c2)C(N)=C(C#N)C1c1ccc(-c2ccccc2)cc1 (configuration not stated)	i	.	.	.	i
Cc1ccc(OCc2nnc(SCC(=O)N3c4ccccc4Sc4ccc(Cl)cc43)o2)cc1	8.2µM*	-9%	-55%	-2%	i
COc1ccccc1-[n+]1c(C)cc(/C=C2\Sc3ccccc3N2C)cc1C	9.2µM*	?	23µM*	?	0.29µM*
CCOC(=O)c1sc2nc(CC(=O)OC)nc(NCCN(CC)CC)c2c1C	9.2µM*	0%	2%	6%	i
COc1ccccc1-c1nnc(Sc2nc([N+](=O)[O-])nn2C)o1	?	?	?	9.2µM*	?
CN(C)CCCCCCNc1cc(N2CCN(C)CC2)ncn1	i	.	.	.	i
CC(C)(C)OC(=O)NCCCC[C@H](NC(=O)c1nc[nH]c1C(=O)NCc1ccccc1)C(=O)OC(C)(C)C	i	?	4%[9.22 µM]	?	?
CN(C)c1ccc(/C=N/NC(=O)CN(c2ccccc2Cl)S(C)(=O)=O)cc1Br	i	10µM*	0%	5%	i
COc1ccccc1N1CCN(C(=O)c2ccc3ncsc3c2)CC1	12µM*	.	16µM*	21µM*	5.2µM*
CCOc1cccc(-c2nnc3sc(C4CCCCC4)nn23)c1	?	21µM*	8%	5%	i
CN1CCC(NCCC(c2ccc(F)cc2)c2ccc(Cl)cc2)CC1 (configuration not stated)	?	?	?	?	16µM*
CCCc1c(C(=O)Nc2ccc(F)cc2F)cnn1-c1ccccc1	?	?	-2%	2%	i
COc1cccc(/C=N/NC(=O)c2ccc(N3CCCC3=O)cc2)c1	?	2%	1.8µM*	13µM*	16µM*
CCOC(=O)C(C)Oc1cccc2c(=O)n(CC(=O)NCc3ccccc3)ccc12 (configuration not stated)	2.1µM*	?	1.3µM*	0.58µM*	1.2µM*
CN(CC(=O)Nc1ccc(Cl)c(C(F)(F)F)c1)C(=O)CCN1C(=O)C2CC=CCC2C1=O (configuration not stated)	?	?	10%	11%	i
COc1ccccc1-n1c(C)nc2cc(C(=O)NCCN3CCOCC3)ccc21	?	0%	3.7µM*	-9%	i
CC(C)Cn1c2c(c(O)c(C(=O)Nc3nccs3)c1=O)CCCC2	7.3µM*	?	?	7%	?
Cc1csc(SCCn2c(N3CCN(c4ccccc4)CC3)nc3c2c(=O)[nH]c(=O)n3C)n1	21µM*	?	-5%	?	i
O=C1C=C(N(CCO)Cc2ccccc2)c2ccccc2C1=O	18µM*	8.2µM*	15µM*	6.5µM*	?
CCOC(=O)c1c(C)[nH]c(C)c1C(=O)COC(=O)c1c(OC)cccc1OC	i	-19%	-8%	8%	i
CNC(=O)CC1C(=O)N(c2ccc(OC)cc2)C(=S)N1NC(=O)c1cccc(F)c1 (configuration not stated)	i	13%	2.3µM*	?	i
Cc1ccc(NC(=O)CSc2nnc(-c3cccnc3)o2)c(C)c1	i	?	?	2%	i
Fc1ccc(-c2nnc3ccc(N4CCc5ccccc5C4)nn23)cc1	?	18µM*	-6%	4%	i
CC(Sc1nc2ccccc2c(=O)n1C)C(=O)N(C)C1CCCCC1 (configuration not stated)	5.8µM*	-8%	-5%	?	?
CCOC(=O)c1sc(NC(=O)CSc2nc3c(cc2C#N)CCCCC3)c(C#N)c1C	i	?	?	?	i
SMILES	KB-V1 MDR tox	ELG1 DNA repair	SW480 rereplic	MCF10A rereplic	KB-3-1 tox
CCOc1ccc(CCNC(=O)COC(=O)c2cc([N+](=O)[O-])ccc2N2CCOCC2)cc1OCC	i	18µM*	-32%	-7%	i
COc1ccc(C(=O)N2C=Cc3ccccc3C2C#N)cc1 (configuration not stated)	i	.	.	.	i
CCc1n(CC(O)COC2CCCCC2)c2ccccc2[n+]1C (configuration not stated)	?	5%	-9%	-7%	i
CN(C(=O)c1ccccc1C(=O)OCC(=O)Nc1cccc(Br)c1)c1ccccc1	i	-19%	-26%	-3%	i
Cc1ccc(C)c(N2CCN(C(=O)COc3cc(=O)n(C)c4ccccc34)CC2)c1	i	?	-1%	?	i
C=CCNC(=O)c1cnn2c1NC(=C)C=C2C	i	.	.	.	?
COc1ccc(CN2CCN(C(=O)c3cccc4ccccc34)CC2)cc1OC	i	12µM*	6.5µM*	0.65µM*	i
COc1ccc(-c2[nH]c(-c3ccccc3)nc2SCC(=O)NCc2ccco2)cc1OC	?	?	1%	3%	i
CCOC(=O)c1c(NC(=O)CSc2nnc(C)s2)sc2c1CCCCC2	i	?	-7%	4%	i
CC1(c2ccc(OC(F)F)cc2)NC(=O)N(CC(=O)Nc2cccnc2Cl)C1=O (configuration not stated)	i	5%	-5%	1%	i
CCNC(=O)N1CCN(CCCC(c2ccc(F)cc2)c2ccc(F)cc2)CC1	?	-6%	-15%	?	i
COc1ccc(-c2ccc3ncnc(NCc4cccs4)c3c2)cc1	i	.	.	.	?
O=C(Nc1ccccc1C(=O)Nc1nnc(C(F)(F)F)s1)c1ccccc1Cl	?	5.2µM*	?	?	21µM*
COCCN(C(=O)c1cccc(N2C(=O)CCC2=O)c1)c1nc(-c2ccc([N+](=O)[O-])cc2)cs1	?	5.8µM*	-1%	10%	?
Cc1cccc(NC(=O)C2CCCN(S(=O)(=O)c3cnc[nH]3)C2)c1C (configuration not stated)	i	.	.	.	i
CCN(C(=O)C1CCC(CNS(=O)(=O)c2cccc3nsnc23)CC1)c1cccc(C)c1 (configuration not stated)	?	.	.	.	i
O=C(C1=C[C@H](c2ccc(Br)cc2)C[C@H](OCCCCO)O1)N1CCN(Cc2ccc3c(c2)OCO3)CC1	?	?	-18%	18µM*	i
Cc1nc(N2CCN(C(=O)c3ccco3)CC2)c2c3c(sc2n1)CC(C)CC3 (configuration not stated)	8.2µM*	?	-169%	?	i
COc1cc(CNCCc2c[nH]c3ccccc23)ccc1OCc1ccc(F)cc1	5.2µM*	-11%	?	?	i
N#Cc1cccc(C#N)c1Oc1ccc(N)cc1	i	9%	-25%	-3%	i
CCCNC(=O)C1CCN(S(=O)(=O)c2c(C)noc2/C=C\c2ccc(OC)cc2)CC1	i	1%	20%	36%	i
N#Cc1c(CSCC(=O)O)cc(=O)n2c1[nH]c1ccccc12	i	-9%	-6%	-3%	i
